High-throughput results from PubChem BioAssay.
CHX counter – counter-screen for Shiga toxin inhibitors: cycloheximide protein synthesis inhibition; cell reporter, cycloheximide protein synthesis inhibition counterscreen; hit rate 12% among 300,000; max response, %; AID 2314; in the data active = max response mostly above about 13%, no sharp cut-off; inactive = mostly below about 14%; also: read at 38.3 µM for the half of the compounds with a filed dose; 0% is about no effect
Pf growth 48h – inhibits P. falciparum growth in the first generation, 48 h. P. falciparum luciferase growth in erythrocytes, 48 h. Potency, µM (highest dose often 28.7 µM), for inactives: top-dose activity change, negative = inhibition, hits mostly inhibitors. hit rate 5.9% among 310,000; also: potency is read from the fitted curve at half-maximal effect; % is scaled to controls: 0 for no effect and ±100 for the full control effect
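Growth was read as firefly luciferase luminescence after a 48 h, 37 C, 5% CO2 exposure of compounds to reporter-bearing P. falciparum cultures (0.1% parasitemia, 2% hematocrit final) in Albumax-supplemented RPMI 1640.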
Pf growth 96h – P. falciparum growth inhibition at 96 hour, primary screen for plastid delayed-death inhibitors; AID 504834; hit rate 6.9% among 320,000; P. falciparum luciferase reporter growth, 96 h; Potency, µM (series often up to 28.7 µM), inactives show top-dose activity change, negative = inhibition, hits mostly inhibitors; also: potency is read from the fitted curve at half-maximal effect; % is scaled to controls: 0 for no effect and ±100 for the full control effect
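Luminescence readout: decreased luciferase signal marks inhibited growth of reporter-expressing P. falciparum in infected red cells (2% hematocrit, 0.05% parasitemia final), exposed to compound two generations (96 h, 37 C, 5% CO2).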
NS1 function inh – blocks influenza NS1 protein function | AID 2326 | hit rate 0.4% among 270,000 | Potency, µM (highest dose often 46.1 µM), for inactives: at the highest dose activity, positive = more growth; calls by dose curve; also: potency is read from the fitted curve at half-maximal effect; actives are rising curves; nearly all actives have a fitted effect of over 50% in size
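A cell-based growth assay was used: compounds that relieve NS1-induced slow growth of budding yeast raise OD600. Assay medium was yeast nitrogen base with ammonium sulphate and -URA supplement, pH 6.0, with 2% galactose.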
Shiga toxin inh – Shiga toxin inhibition; Vero cells, Shiga toxin protein synthesis inhibition reporter; inhibition, % at 38.7 µM; hit rate 9.2% among 290,000; AID 2315; in the data active = inhibition mostly above about 28%, no sharp cut-off; inactive = mostly below about 43%; also: 0% is about no effect
SARS PLP yeast – blocks SARS-CoV papain-like protease in a yeast assay; S. cerevisiae expressing SARS-CoV PLpro, growth rescue; Potency, µM (titrated, usually from 32.9 µM), for inactives: top-dose activity, positive = growth rescue, actives largely listed as activators; hit rate 0.19% among 330,000; AID 485353; calls by dose curve; also: potency is read from the fitted curve at half-maximal effect; 0% is about no effect; nearly all actives have a fitted effect of over 55% in size
The depositor's hits bear a star; [ ] = remark or other dose. Only some compounds are listed: those with a hit (about 21% of all), similar ones and a draw of the others. Unless noted, calls follow the shape of the dose curve; as a rule, active = well fitted inhibition curve with a large enough effect; inconclusive = small, poorly fitted or top-dose-only effect, or another doubt; inactive = no such curve, though single readings can be large or run the other way.

Results for COc1cccc(N(CC(=O)Nc2ccc3c(c2)OCO3)S(=O)(=O)c2ccccc2)c1 ?
CHX counter: 9; Pf growth 96h: inconclusive; NS1 function inh: 2%; Shiga toxin inh: -5; SARS PLP yeast: 7%

What do the screens show for `Cc1ccc(NC(=O)CC(=O)c2ccccc2)cc1C`?
CHX counter: 34*; Pf growth 48h: 69%; Pf growth 96h: 38%; NS1 function inh: 10%; Shiga toxin inh: 101*; SARS PLP yeast: -1%

What do the screens show for `COC(=O)c1ccc(NC(=O)CS(=O)(=O)c2ccccc2)cc1`?
CHX counter: 11*; Pf growth 48h: 12%; Pf growth 96h: -29%; NS1 function inh: -10%; Shiga toxin inh: 46; SARS PLP yeast: inconclusive

Results for CCCCC(=O)N1C/C=C\C(c2ccc(OC)cc2)N(Cc2ccc(F)cc2)C(=O)C1Cc1ccccc1 (stereo not drawn) ?
CHX counter: -5; Shiga toxin inh: 3

What do the screens show for `COc1ccc(C(=O)Nn2c(SCc3cccc([N+](=O)[O-])c3)nc3ccccc3c2=O)cc1`?
CHX counter: 61*; Pf growth 48h: 217%; Pf growth 96h: inconclusive; NS1 function inh: inconclusive; Shiga toxin inh: 114*; SARS PLP yeast: -7%

What do the screens show for `COc1ccc(COC(=O)C2=C(C)NC(=O)NC2c2ccccc2OC(C)C)cc1` (stereo not drawn)?
CHX counter: -1; Pf growth 48h: inconclusive; Pf growth 96h: -7%; NS1 function inh: inconclusive; SARS PLP yeast: 2%

How did CN(C)C(=O)n1nnnc1Cc1ccc(-c2ccccc2)cc1 do in these assays?
CHX counter: 14; Shiga toxin inh: -2

How did CCCc1ccc2oc(C(=O)N3CCCC3)c(C)c2c1 do in these assays?
CHX counter: 30*; Pf growth 48h: 73%; Pf growth 96h: inconclusive; NS1 function inh: -43%; SARS PLP yeast: -6%

What do the screens show for `COc1ccc2c(-c3ccccc3)cc(SC(C)C(N)=O)nc2c1` (stereo not drawn)?
CHX counter: -2; Pf growth 48h: 10µM*; Pf growth 96h: inconclusive; Shiga toxin inh: -9; SARS PLP yeast: -2%

Results for Cc1cc(C)cc(NC(=O)c2cc(=O)c3ccccc3o2)c1 ?
CHX counter: 9; Pf growth 48h: 3%; Pf growth 96h: inconclusive; Shiga toxin inh: 5; SARS PLP yeast: 0%

What do the screens show for `COc1cc(CNC(=O)CCn2nc(C)c3c(C)n(-c4ccccc4)nc3c2=O)cc(OC)c1OC`?
CHX counter: -3; Pf growth 48h: -19%; Pf growth 96h: inconclusive; NS1 function inh: -8%; Shiga toxin inh: -1; SARS PLP yeast: 1%

What do the screens show for `O=C(O)CCN1C(=O)c2ccc(NC(=O)CCc3ccccc3)cc2C1=O`?
CHX counter: -2; Pf growth 48h: -1%; Pf growth 96h: 12µM*; NS1 function inh: 6%; Shiga toxin inh: 2; SARS PLP yeast: 0%

How did CCN(CC)CCNC(=O)c1ccc2c(c1)ncn2C1CCCCC1 do in these assays?
CHX counter: -1; Pf growth 48h: 12%; Pf growth 96h: 75%; NS1 function inh: -7%; Shiga toxin inh: -9; SARS PLP yeast: 6%

What do the screens show for `CC1C(C#N)=C(N)OC2=C1C(=O)CC(C)(C)C2` (stereo not drawn)?
CHX counter: 1; Pf growth 96h: 13µM*; NS1 function inh: -2%; Shiga toxin inh: 21; SARS PLP yeast: 4%

What do the screens show for `Cc1ccccc1C(=O)Nc1nnc(SCC(=O)NCc2ccco2)s1`?
CHX counter: 21*; Pf growth 48h: 102%; Pf growth 96h: 52%; NS1 function inh: 13%; Shiga toxin inh: 72*; SARS PLP yeast: 1%

How did CC(=O)c1ccc(NC(=S)N2CCCC(CO)C2)cc1 (stereo not drawn) do in these assays?
CHX counter: 38*; Pf growth 48h: 17%; Pf growth 96h: 63%; NS1 function inh: 1%; Shiga toxin inh: 51*; SARS PLP yeast: 3%

How did COc1cc(C(=O)Nc2ccccn2)cc(OC)c1OC do in these assays?
CHX counter: -4; Pf growth 48h: 4%; Pf growth 96h: 11%[5.75 µM]; NS1 function inh: 2%; Shiga toxin inh: -5; SARS PLP yeast: -1%

What do the screens show for `Cc1ccc2cc3c(NC(=O)c4ccco4)nn(C)c3nc2c1`?
CHX counter: -3; Pf growth 48h: inconclusive; Pf growth 96h: 8.3µM*; NS1 function inh: -61%; Shiga toxin inh: -19; SARS PLP yeast: -5%

How did CN(C)c1ccc(S(=O)(=O)N2CCCCC2)cc1NC(=O)CCNC(=O)c1ccco1 do in these assays?
Pf growth 48h: 12µM*; Pf growth 96h: inconclusive; SARS PLP yeast: -3%
